In PubChem BioAssay (Tox21):
Records with an inconclusive call do not appear. Active and inactive are the calls of the source. Unless noted, calls come from the whole dose curve; as a rule, active = well fitted curve in the direction sought with a large enough effect in the repeat runs; inconclusive = weak or mixed curves; inactive = no such curve, though single readings can be large; an effect the other way counts as inactive or inconclusive.

Tests used:
[1] = biological target: Peroxisome proliferator-activated receptor delta (Homo sapiens) (UniProt Q03181); assay: qHTS assay to identify small molecule agonists of the peroxisome proliferator-activated receptor delta (PPARd) signaling pathway (AID 743212; calls by dose curve)
Procedure, shortened: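 Quantitative high-throughput agonist screen in a HEK293H beta-lactamase reporter line under UAS control. Compounds in DMSO, at 37 C. Fluorescence read after 2 h with FRET substrate at room temperature.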

[2] = qHTS assay to identify small molecule agonists of the farnesoid-X-receptor (FXR) signaling pathway - cell viability counter screen (AID 743218); note: nearly all actives have a fitted effect of over 45% in size
Procedure, shortened: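 Parallel cytotoxicity test: compound-treated (16 h, 37 C) HEK 293T FXR-bla reporter cells were lysed with CellTiter-Glo and luminescence recorded.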

[3] = qHTS assay to identify small molecule antagonists of the farnesoid-X-receptor (FXR) signaling pathway - cell viability counter screen (AID 743221; active = well fitted cell-killing curve with a large enough effect in the repeat runs, not every such curve was filed as active; note: nearly all actives have a fitted effect of over 50% in size)
Procedure, shortened: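 Cytotoxicity is taken from ATP luminescence (CellTiter-Glo, 30 min, room temperature) in FXR-bla HEK 293T cells previously incubated 16 h at 37 C with compound and chenodeoxycholic acid at 50 uM final.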

[4] = biological target: Vitamin D3 receptor (Homo sapiens) (UniProt P11473); assay: qHTS assay to identify small molecule agonists of the vitamin D receptor (VDR) signaling pathway (AID 743222; calls by dose curve)
Procedure, shortened: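 In VDR-bla cells, compound-induced beta-lactamase expression is quantified by FRET substrate fluorescence. Treatment lasts 16 h at 37C; substrate develops 2 h at room temperature.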

[5] = biological target: Vitamin D3 receptor (Homo sapiens) (UniProt P11473); assay: qHTS assay to identify small molecule antagonists of the vitamin D receptor (VDR) signaling pathway (AID 743223; active = well fitted inhibition curve with a large enough effect in the signal ratio in the repeat runs, not every such curve was filed as active; the % refers to the signal ratio)
Procedure, shortened: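 Quantitative HTS in VDR-bla reporter cells stimulated with 1alpha,25-dihydroxyvitamin D3, 3 nM final. Compound exposure 16 h, 37C, 5% CO2. Read-out: beta-lactamase FRET substrate fluorescence, 2 h RT.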

[6] = qHTS assay to identify small molecule antagonists of the peroxisome proliferator-activated receptor delta (PPARd) signaling pathway - cell viability counter screen (AID 743213); note: nearly all actives have a fitted effect of over 50% in size
Procedure, shortened: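 PPARd-bla HEK293H cells were treated with compounds plus agonist L165041 (300 nM final) for 17 h at 37 C. Viability was then read in the same wells by CellTiter-Glo luminescence after 30 min at room temperature.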

[7] = biological target: Bile acid receptor (Homo sapiens) (UniProt Q96RI1); assay: qHTS assay to identify small molecule antagonists of the farnesoid-X-receptor (FXR) signaling pathway (AID 743217; active = well fitted inhibition curve with a large enough effect in the signal ratio in the repeat runs, not every such curve was filed as active; the % refers to the signal ratio)
Procedure, shortened: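 GeneBLAzer FXR-UAS-bla HEK 293T, CDCA-stimulated (50 uM final). Compound treatment 16 h, 37 °C. Detection: beta-lactamase cleavage of B/G FRET substrate, fluorescence.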

[8] = biological target: Bile acid receptor (Homo sapiens) (UniProt Q96RI1); assay: qHTS assay to identify small molecule agonists of the farnesoid-X-receptor (FXR) signaling pathway (AID 743220; active = well fitted activation curve with a large enough effect in the signal ratio in the repeat runs, not every such curve was filed as active; the % refers to the signal ratio)
Procedure, shortened: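 Beta-lactamase reporter under UAS control in GeneBLAzer FXR HEK 293T cells (5000/well) measured with LiveBLAzer FRET substrate after 2 h at room temperature. Compound exposure lasted 16 h at 37C.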

[9] = qHTS assay to identify small molecule agonists of the vitamin D receptor (VDR) signaling pathway - cell viability counter screen (AID 743224); note: series mostly up to about 63 µM; nearly all actives have a fitted effect of over 50% in size
Procedure, shortened: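 Plated VDR-bla cells (4 h, 37C) received compound, incubated 16 h, then LiveBLAzer substrate 2 h RT; CellTiter-Glo added afterwards, luminescence read at 30 min.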

[10] = biological target: Peroxisome proliferator-activated receptor delta (Homo sapiens) (UniProt Q03181); assay: qHTS assay to identify small molecule antagonists of the peroxisome proliferator-activated receptor delta (PPARd) signaling pathway (AID 743215; active = well fitted inhibition curve with a large enough effect in the signal ratio in the repeat runs, not every such curve was filed as active; the % refers to the signal ratio;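 note: cells stimulated with agonist L165041 at 300 nM final during compound exposure; series mostly up to about 62 µM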)
Procedure, shortened: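 HEK293H UAS-bla, PPARd; agonist L165041 300 nM final with cpd in DMSO; 37 C 17 h; FRET substrate, RT 2 h; fluorescence intensity.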
% is set by controls: 0 for no effect and ±100 for the full control effect.

Vitamin D3 receptor (Homo sapiens), sequence (P11473 whole entry, looked up): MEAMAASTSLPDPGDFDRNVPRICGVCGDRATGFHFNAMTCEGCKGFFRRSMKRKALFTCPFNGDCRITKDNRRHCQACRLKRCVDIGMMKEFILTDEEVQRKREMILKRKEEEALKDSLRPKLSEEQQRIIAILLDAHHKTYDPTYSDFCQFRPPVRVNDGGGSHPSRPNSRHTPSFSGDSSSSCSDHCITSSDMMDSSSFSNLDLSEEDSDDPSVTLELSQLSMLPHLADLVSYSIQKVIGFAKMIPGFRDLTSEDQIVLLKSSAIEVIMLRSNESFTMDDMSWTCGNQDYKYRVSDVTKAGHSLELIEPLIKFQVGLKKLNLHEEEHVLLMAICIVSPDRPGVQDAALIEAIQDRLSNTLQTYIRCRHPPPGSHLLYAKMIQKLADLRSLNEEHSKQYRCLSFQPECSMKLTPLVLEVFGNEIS
Bile acid receptor (Homo sapiens), sequence (Q96RI1 whole entry, looked up): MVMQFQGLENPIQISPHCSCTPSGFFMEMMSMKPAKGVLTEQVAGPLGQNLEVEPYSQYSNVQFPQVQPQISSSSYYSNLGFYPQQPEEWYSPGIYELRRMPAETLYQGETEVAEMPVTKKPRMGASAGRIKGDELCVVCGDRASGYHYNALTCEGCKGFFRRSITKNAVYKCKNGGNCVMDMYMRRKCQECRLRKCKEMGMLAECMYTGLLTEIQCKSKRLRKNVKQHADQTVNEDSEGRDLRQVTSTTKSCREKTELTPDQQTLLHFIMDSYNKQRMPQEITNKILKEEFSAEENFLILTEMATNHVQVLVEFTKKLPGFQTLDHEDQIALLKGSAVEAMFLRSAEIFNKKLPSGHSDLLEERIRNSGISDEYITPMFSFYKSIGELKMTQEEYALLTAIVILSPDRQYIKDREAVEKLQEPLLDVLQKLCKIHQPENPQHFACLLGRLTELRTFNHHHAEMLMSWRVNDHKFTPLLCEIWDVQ
Peroxisome proliferator-activated receptor delta (Homo sapiens), sequence (Q03181 whole entry, looked up): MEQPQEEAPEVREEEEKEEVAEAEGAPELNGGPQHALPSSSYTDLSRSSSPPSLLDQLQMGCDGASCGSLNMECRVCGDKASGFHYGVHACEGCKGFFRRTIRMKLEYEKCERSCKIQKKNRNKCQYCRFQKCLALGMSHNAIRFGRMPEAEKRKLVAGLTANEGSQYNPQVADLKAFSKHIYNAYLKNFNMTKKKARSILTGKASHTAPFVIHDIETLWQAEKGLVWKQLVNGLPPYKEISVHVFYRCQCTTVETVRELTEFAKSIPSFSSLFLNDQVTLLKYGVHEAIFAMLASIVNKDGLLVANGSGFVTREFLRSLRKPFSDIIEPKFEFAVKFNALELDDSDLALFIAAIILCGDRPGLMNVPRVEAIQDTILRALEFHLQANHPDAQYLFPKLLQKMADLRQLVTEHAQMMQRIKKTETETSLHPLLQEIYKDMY

O=C(O)CC(C(=O)O)S(=O)(=O)O (stereo unspecified)
inactive: outcome [1] | outcome [2] | outcome [3] | outcome [4]

CCCCOC(=O)CCC(C)=O
inactive: outcome [1] | outcome [2] | outcome [3] | outcome [4] | outcome [5]

CCN[C@H]1C[C@H](C)S(=O)(=O)c2sc(S(N)(=O)=O)cc21
inactive: outcome [6] | outcome [7] | outcome [2] | outcome [8] | outcome [4] | outcome [5] | outcome [9]

CCC1C(=O)OCC1Cc1cncn1C (stereo unspecified)
inactive: outcome [6] | outcome [10] | outcome [2] | outcome [3] | outcome [4] | outcome [5] | outcome [9]

CNC(=O)Nc1ccc(Cl)c(Cl)c1
inactive: outcome [6] | outcome [7] | outcome [2] | outcome [8] | outcome [3] | outcome [9]

C[C@H]1C[C@H]2[C@@H]3CCC4=CC(=O)C=C[C@]4(C)[C@H]3C(=O)C[C@]2(C)[C@@]1(O)C(=O)CO
inactive: outcome [1] | outcome [2] | outcome [3] | outcome [4] | outcome [5] | outcome [9]

C=CC(=O)OCCCl
inactive: outcome [6] | outcome [7] | outcome [2] | outcome [8] | outcome [3] | outcome [4] | outcome [5] | outcome [9]

CCCC(=O)O[C@]1(C(=O)CC)CC[C@H]2[C@@H]3CCC4=CC(=O)CC[C@]4(C)[C@H]3[C@@H](O)C[C@@]21C
inactive: outcome [6] | outcome [10] | outcome [2] | outcome [3] | outcome [9]

O=S(=O)(O)c1cccc(S(=O)(=O)O)c1
inactive: outcome [1] | outcome [2] | outcome [3] | outcome [5]

C=CC(C)(CCC=C(C)C)OC(=O)CC (stereo unspecified)
inactive: outcome [6] | outcome [7] | outcome [2] | outcome [8] | outcome [3] | outcome [4] | outcome [5] | outcome [9]

CC(C#N)(CCC(=O)O)N=NC(C)(C#N)CCC(=O)O (stereo unspecified)
inactive: outcome [6] | outcome [7] | outcome [2] | outcome [8] | outcome [3] | outcome [4] | outcome [5] | outcome [9]

C1CCC2(CCCCO2)OC1
inactive: outcome [1] | outcome [2] | outcome [3] | outcome [4] | outcome [9]

CO[C@@]1(NC(=O)CSC[C@@H](N)C(=O)O)C(=O)N2C(C(=O)O)=C(CSc3nnnn3C)CS[C@@H]21
inactive: outcome [6] | outcome [7] | outcome [2] | outcome [8] | outcome [5] | outcome [9]

CN(C)CCN(C)CCN(C)C
inactive: outcome [1] | outcome [2] | outcome [3] | outcome [9]

O=C(CO)[C@@H](O)[C@H](O)[C@H](O)CO
inactive: outcome [3] | outcome [9]

CC[N+](CC)(CC(=O)Nc1c(C)cccc1C)Cc1ccccc1 (tested in a mixture with another compound)
inactive: outcome [6] | outcome [2] | outcome [3] | outcome [9]

CN1CC(=O)N/C1=N/C(=O)Nc1cccc(Cl)c1
inactive: outcome [6] | outcome [2] | outcome [4] | outcome [5] | outcome [9]

CC(C(=O)O)c1cccc(Oc2ccccc2)c1 (stereo unspecified)
inactive: outcome [6] | outcome [2] | outcome [4] | outcome [5] | outcome [9]

COc1cc(-c2ccc(=O)[nH]n2)ccc1OC(F)F
inactive: outcome [6] | outcome [7] | outcome [8] | outcome [9]

C=COCC1CCC(COC=C)CC1 (stereo unspecified)
inactive: outcome [6] | outcome [2] | outcome [3] | outcome [4] | outcome [5] | outcome [9]

O=C(CO)[C@@H](O)[C@H](O)[C@@H](O)CO
inactive: outcome [6] | outcome [2] | outcome [3] | outcome [9]

C=CCOCC(O)CO (stereo unspecified)
inactive: outcome [6] | outcome [7] | outcome [2] | outcome [3] | outcome [4] | outcome [9]

O=[N+]([O-])c1cncn1CCN1CCOCC1
inactive: outcome [6] | outcome [2] | outcome [3] | outcome [4] | outcome [5] | outcome [9]

CC1OC1C1CCC2(C)OC2C1 (stereo unspecified)
inactive: outcome [6] | outcome [2] | outcome [4] | outcome [5] | outcome [9]

Cc1c(N)c(=O)n(-c2ccccc2)n1C
inactive: outcome [6] | outcome [2] | outcome [3] | outcome [4] | outcome [9]

CCCCCCCCCCCCCCC(=O)O
inactive: outcome [10] | outcome [2] | outcome [3] | outcome [5] | outcome [9]

C[N+](C)(C)CCCCCCCCCC[N+](C)(C)C
inactive: outcome [6] | outcome [2] | outcome [3] | outcome [4] | outcome [5] | outcome [9]

Nc1ccccn1
inactive: outcome [6] | outcome [2] | outcome [3] | outcome [4] | outcome [5] | outcome [9]

C[C@@H]1CCC[C@H](C)N1
inactive: outcome [6] | outcome [2] | outcome [3] | outcome [4] | outcome [5] | outcome [9]

CCC(C(=O)NC(=O)NC(C)=O)c1ccccc1 (stereo unspecified)
inactive: outcome [6] | outcome [2] | outcome [3] | outcome [9]

CC(C)[C@H]1CC[C@@H](C)CC1=O
inactive: outcome [6] | outcome [2] | outcome [9]

CN(C)[C@@H]1C(=O)C(C(=O)NCN2CCCC2)=C(O)[C@@]2(O)C(=O)C3=C(O)c4c(O)cccc4[C@@](C)(O)C3C[C@@H]12 (stereo partly specified)
inactive: outcome [6] | outcome [2] | outcome [3] | outcome [4] | outcome [9]

CNCC(O)c1ccc(O)c(O)c1 (stereo unspecified)
inactive: outcome [2] | outcome [3] | outcome [4] | outcome [5] | outcome [9]

COc1c(N2CCNC(C)C2)c(F)cc2c(=O)c(C(=O)O)cn(C3CC3)c12 (stereo unspecified)
inactive: outcome [6] | outcome [7] | outcome [9]

CCCCCC(=O)OCCc1ccccc1
inactive: outcome [6] | outcome [2] | outcome [3] | outcome [4] | outcome [5] | outcome [9]

COc1cccc(OC)c1C(=O)N[C@@H]1C(=O)N2[C@@H]1SC(C)(C)[C@@H]2C(=O)O
inactive: outcome [6] | outcome [2] | outcome [3] | outcome [4] | outcome [5] | outcome [9]

C1CCC2=NCCCN2CC1
inactive: outcome [6] | outcome [2] | outcome [3] | outcome [4] | outcome [5] | outcome [9]

NO
inactive: outcome [6] | outcome [2] | outcome [3] | outcome [4] | outcome [5] | outcome [9]

C[N+]1(C)[C@@H]2CC(OC(=O)[C@H](CO)c3ccccc3)C[C@H]1[C@@H]1O[C@@H]12 (stereo partly specified)
inactive: outcome [6] | outcome [2] | outcome [3] | outcome [4] | outcome [5] | outcome [9]

CCCc1ncc(C[n+]2ccccc2C)c(N)n1
inactive: outcome [7] | outcome [2] | outcome [8] | outcome [3] | outcome [4] | outcome [5] | outcome [9]

O=[N+]([O-])c1ccc(/C=N\O)o1
inactive: outcome [2] | outcome [4] | outcome [5] | outcome [9]

Cc1ccc(C(=O)c2ccc(CC(=O)O)n2C)cc1
inactive: outcome [2] | outcome [3] | outcome [5] | outcome [9]

COc1cc2c(cc1OC)-c1cc3ccc(OC)c(OC)c3c[n+]1CC2
inactive: outcome [2] | outcome [3] | outcome [4] | outcome [9]

CCCCCCCCCCOc1cc2c(=O)c(C(=O)OCC)c[nH]c2cc1OCC
inactive: ratio activity, negative = inhibition [10] 0.26% [at 6.26 µM] | viability change, negative = cytotoxic [2] 4.21% [at 5.95 µM] | activity change, negative = cytotoxicity [9] -0.151% [at 5.95 µM]

CCN[C@@H]1C[C@H](N)[C@@H](OC2OC(CN)=CCC2N)[C@H](O)[C@H]1O[C@H]1OC[C@](C)(O)[C@H](NC)[C@H]1O (stereo partly specified)
inactive: viability change, negative = cytotoxic [6] 8.69% [at 0.575 µM] | viability change, negative = cytotoxic [2] 10.1% [at 0.55 µM] | activity change, negative = cytotoxicity [3] 2.76% [at 0.55 µM] | activation [4] 11.5% [at 0.554 µM] | activity change, negative = inhibition [5] 9.37% [at 0.628 µM] | activity change, negative = cytotoxicity [9] 0.0384% [at 0.55 µM]

NCCCC(N)(C(=O)O)C(F)F (stereo unspecified)
inactive: outcome [6] | outcome [2] | outcome [3] | outcome [4] | outcome [5] | outcome [9]

CC(C)C1CCC(O)CC1 (stereo unspecified)
inactive: outcome [6] | outcome [3] | outcome [4] | outcome [5] | outcome [9]

CC1(C)OC[C@@H](COC(=O)CCc2ccc(OC[C@@H](O)CNCCNC(=O)N3CCOCC3)cc2)O1
inactive: outcome [6] | outcome [2] | outcome [4] | outcome [5] | outcome [9]

CC(C)(CCC(=O)O)C(=O)O
inactive: outcome [6] | outcome [2] | outcome [3] | outcome [4] | outcome [5] | outcome [9]

C[N+]12CCC(CC1)C(OC(=O)C(O)(c1ccccc1)c1ccccc1)C2 (stereo unspecified)
inactive: outcome [7] | outcome [2] | outcome [3] | outcome [4] | outcome [5] | outcome [9]

O=S(=O)(O)c1cccc2c(S(=O)(=O)O)cccc12
inactive: outcome [6] | outcome [2] | outcome [3] | outcome [4] | outcome [5] | outcome [9]

CN(C)CCCCCCN(C)C
inactive: outcome [7] | outcome [2] | outcome [8] | outcome [3] | outcome [4] | outcome [5] | outcome [9]

CCC(C)(CN(C)C)OC(=O)c1ccccc1 (stereo unspecified)
inactive: outcome [6] | outcome [3] | outcome [4] | outcome [9]
